TrxR1 inh: inhibitors of rat thioredoxin reductase 1 | Potency, µM (titrated, usually from 114 µM), for inactives: at the highest dose activity change, negative = inhibition, hits mostly inhibitors | O89049 | recombinant rTrxR1, NADPH fluorescence consumption, selenite substrate | hit rate 1% among 390,000; note: nearly all actives have a fitted effect of over 65% in size
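Rat TrxR1 (90 nM in the dispensed reagent) was pre-reduced with 400 uM NADPH for 5 min at room temperature, then incubated with compound for 15 min. After 400 uM selenite was added, NADPH fluorescence (Ex 340/Em 450 nm) was followed for 8 min.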
PKM2 act: PKM2 (human) enzyme activation; Potency, µM (titrated, usually from 57.5 µM), for the others: at the top dose activation, actives largely listed as activators; P14618; AID 1631; hit rate 0.34% among 260,000; purified PKM2, Kinase-Glo ATP luminescence, activation; response scale: 0% is enzyme alone, no compound; note: nearly all actives have a fitted effect of over 55% in size
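Purified hPK-M2 (>95% pure) converted ADP (0.1 mM final) to ATP with 0.5 mM PEP in 50 mM imidazole pH7.2, KCl, MgCl2, Tween 20, BSA; 1 h at room temperature. ATP detected by Kinase-Glo luminescence.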
Anesthetic bind: candidate novel general anesthetic via apoferritin binding; P02791; apoferritin/1-aminoanthracene competitive binding, fluorescence; Potency, µM (series often up to 77.5 µM), for the others: at the top dose activity change, negative = displacement, hits mostly inhibitors; hit rate 0.074% among 350,000; AID 485281; note: nearly all actives have a fitted effect of over 20% in size
Target sequence (P02791 2-175 limits assumed): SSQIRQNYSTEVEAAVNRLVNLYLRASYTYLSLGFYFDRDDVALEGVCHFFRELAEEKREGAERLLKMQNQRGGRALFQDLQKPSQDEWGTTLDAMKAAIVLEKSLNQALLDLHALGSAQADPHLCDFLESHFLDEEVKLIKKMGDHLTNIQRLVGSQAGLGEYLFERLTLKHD
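Steps: apoferritin (10 uM) was premixed with half-saturated 1-AMA in PBS, compounds were pin-transferred, plates stood 10 min at room temperature, fluorescence was read at 380/535 nm, and curves were fitted with a Hill equation.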
mIDH1 inhibitor: human IDH1 R132H inhibition; hit rate 0.093% among 390,000; IDH1-R132H enzyme, NADPH consumption, diaphorase/resazurin fluorescence; O75874; Potency, µM (series often up to 76.6 µM), for inactives: at the top dose activity change, negative = inhibition, hits mostly inhibitors; note: nearly all actives have a fitted effect of over 65% in size
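IDH1-R132H (0.5 ug/mL dispensed) in pH 7.5 Tris buffer was preincubated 30 min with compound, then given a substrate mix of 0.016 mM NADPH and 2 mM alpha-KG for 80 min at room temperature; remaining NADPH was read by diaphorase/resazurin fluorescence.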
TrxR1 substrate: is turned over as a substrate by rat TrxR1 | purified TrxR1 substrate turnover, NADPH consumption readout | Potency, µM (titrated, usually from 114 µM), for the others: at the top dose activity change, negative = substrate turnover | AID 588456 | hit rate 0.01% among 390,000 | O89049; note: nearly all actives have a fitted effect of over 50% in size
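Rat TrxR1, dispensed at 90 nM, was prereduced with 400 uM NADPH (final) for 5 min at ~22 deg C, then incubated with compound 15 min before 400 uM selenite. A first-read NADPH fluorescence drop versus no-compound background flagged substrates.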
GALK inh: blocks human galactokinase activity; Potency, µM (highest dose often 57.5 µM), for inactives: top-dose activity change, negative = inhibition, most hits filed as inhibitors; Purified GALK, Kinase-Glo residual ATP luminescence; P51570; hit rate 0.007% among 270,000
Target sequence (P51570 whole entry, looked up): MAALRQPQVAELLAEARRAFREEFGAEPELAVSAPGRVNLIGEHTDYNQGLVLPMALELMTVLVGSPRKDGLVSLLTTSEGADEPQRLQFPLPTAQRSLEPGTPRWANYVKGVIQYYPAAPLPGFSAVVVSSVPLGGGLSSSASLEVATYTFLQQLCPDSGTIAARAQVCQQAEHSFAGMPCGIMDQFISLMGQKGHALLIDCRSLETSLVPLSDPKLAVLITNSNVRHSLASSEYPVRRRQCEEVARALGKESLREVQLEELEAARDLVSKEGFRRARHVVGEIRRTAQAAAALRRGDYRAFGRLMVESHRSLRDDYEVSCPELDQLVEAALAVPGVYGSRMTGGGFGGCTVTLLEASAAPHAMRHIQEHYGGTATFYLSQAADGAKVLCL
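Galactose (100 uM) and ATP (35 uM) were turned over by 5 nM GALK for 1 h at RT. Kinase-Glo Plus then converted the remaining ATP into a luminescent signal.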
* marks the source's active call; other numbers are inactive results; [ ] = another dose, or the depositor's remark. Shown are actives, neighbours in structure and some others; about 1.3% of the full set was active somewhere. Calls come from the whole dose curve; as a rule, active = well fitted curve in the direction sought with a large enough effect; inconclusive = small, poorly fitted or top-dose-only effect, or another doubt; inactive = no such curve, though single readings can be large; an effect the other way counts as inactive or inconclusive. % is set by controls: 0 for no effect and ±100 for the full control effect; potency is the fitted concentration of half-maximal effect.

For CCS(=O)(=O)c1oc(-c2ccc(F)cc2)nc1S(=O)(=O)c1ccc(Br)cc1 the results were TrxR1 inh 0.56µM*, Anesthetic bind inconclusive, mIDH1 inhibitor -24% and TrxR1 substrate 8%.
`CCn1c(SCC(=O)N/N=C/C=C/c2ccco2)nnc1-c1ccc(OC)cc1` gave TrxR1 inh 11%, PKM2 act inconclusive, Anesthetic bind -14%, mIDH1 inhibitor 0%, TrxR1 substrate 1% and GALK inh -3%.
For COc1ccc(C2=NO[C@@H]3C(=O)N(c4cccc(C)c4C)C(=O)[C@H]23)cc1OC the results were TrxR1 inh 2%, PKM2 act 8%, Anesthetic bind 4%, mIDH1 inhibitor 13%, TrxR1 substrate 3% and GALK inh -1%.
Screening COc1ccc2c(c1)CCc1c(C(=O)NCCN3CCOCC3)noc1-2 returned TrxR1 inh 40µM*, PKM2 act 1%, Anesthetic bind 1%, mIDH1 inhibitor 8%, TrxR1 substrate 2% and GALK inh 2%.
O=C1/C(=C/c2ccncc2)SC(=S)N1N1CCOCC1 was read as TrxR1 inh 22µM*, PKM2 act -4%, Anesthetic bind 4%, mIDH1 inhibitor 1%, TrxR1 substrate -2% and GALK inh -2%.
O=C(NC1CCCCC1)C(c1cccnc1)N(C(=O)CCl)c1ccccc1Cl (configuration not stated) was read as TrxR1 inh 3%[57.1 µM], PKM2 act 3%, Anesthetic bind 7%, mIDH1 inhibitor 0%, TrxR1 substrate -19%[57.1 µM] and GALK inh 1%.
`COc1cc(CNc2ccc(O)cc2)cc(Br)c1OCc1ccccc1F` gave TrxR1 inh 20µM*, PKM2 act -10%, Anesthetic bind -18%, mIDH1 inhibitor 5%, TrxR1 substrate -14% and GALK inh -3%.
`O=C(Nc1ccc2nc(-c3ccco3)[nH]c2c1)c1cccs1` gave TrxR1 inh 71µM*, PKM2 act -12%, Anesthetic bind -6%, mIDH1 inhibitor 0%, TrxR1 substrate -11% and GALK inh -4%.
Screening CCOc1ccc2c(c1)nc(SCC(=O)c1ccc(Br)s1)n2C returned TrxR1 inh 25µM*, PKM2 act 18%, Anesthetic bind inconclusive, mIDH1 inhibitor 6%, TrxR1 substrate -6% and GALK inh -3%.
Screening O=C(CCl)N1CCN2C(=O)c3ccccc3C12c1ccc(Cl)cc1 (configuration not stated) returned TrxR1 inh 5µM*, PKM2 act 0%, Anesthetic bind -7%, mIDH1 inhibitor -26%, TrxR1 substrate 11%[57.1 µM] and GALK inh 7%.
Screening O=C(CSc1nc2c(c(=O)[nH]1)CN(Cc1ccc(F)cc1)CC2)Nc1ccc(F)cc1 returned TrxR1 inh 10%, PKM2 act 16µM*, Anesthetic bind 1%, mIDH1 inhibitor 1%, TrxR1 substrate 6% and GALK inh 0%.
`O=C1S/C(=C/c2ccc(N3CCOCC3)o2)C(=O)N1Cc1ccc(F)cc1` gave TrxR1 inh 8.9µM*, PKM2 act 2µM*, Anesthetic bind -10%, mIDH1 inhibitor 13%, TrxR1 substrate -4% and GALK inh -3%.
For O=C(c1cccn1-c1nnc(N2CCCCC2)s1)N1CCN(c2ccccc2)CC1 the results were TrxR1 inh 15%[57.1 µM], Anesthetic bind -13%, mIDH1 inhibitor 13% and TrxR1 substrate 0%[57.1 µM].
Cc1cnc(C(=O)OCC(=O)NC23CC4CC(CC(C4)C2)C3)cn1 was read as TrxR1 inh 21%, PKM2 act 9%, Anesthetic bind 10µM*, mIDH1 inhibitor 3%, TrxR1 substrate 3% and GALK inh 0%.
Screening CCOC(=O)c1ccc([N+](=O)[O-])c(CS(=O)(=O)c2ccc(Cl)cc2)c1 returned TrxR1 inh -3%, Anesthetic bind 0%, mIDH1 inhibitor 3%, TrxR1 substrate -4% and GALK inh 0%.
C=CCN1CCN(C(c2ccccc2)c2nnnn2CCC(C)C)CC1 (configuration not stated) was read as TrxR1 inh 28µM*, PKM2 act -7%, Anesthetic bind -15%, mIDH1 inhibitor 3%, TrxR1 substrate 6%[57.1 µM] and GALK inh -1%.
For Cc1cc(C(=O)N/N=C/c2ccc(N(C)C)o2)cs1 the results were TrxR1 inh 14µM*, PKM2 act 29%, Anesthetic bind -15%, mIDH1 inhibitor -5%, TrxR1 substrate 2% and GALK inh -6%.
Screening Cc1ccc(S(=O)(=O)N2CCCCC2)cc1NC(=O)Cn1ncc(Cl)c(Cl)c1=O returned TrxR1 inh 50µM*, mIDH1 inhibitor 14% and TrxR1 substrate 9%.
Screening Cc1ccc(NS(=O)(=O)c2ccc3[nH]c4c(c3c2)CCCC4)cc1N(C)C returned TrxR1 inh 22%, Anesthetic bind -5%, mIDH1 inhibitor -21% and TrxR1 substrate -1%.
`CCC(=O)N(C1=C(NC)C(=O)c2ccccc2C1=O)C(C)C` gave TrxR1 inh 29%, PKM2 act -1%, Anesthetic bind -5%, mIDH1 inhibitor -2%, TrxR1 substrate -1% and GALK inh 0%.
O=C(NCc1ccco1)c1ccc2c(c1)C(=O)c1ccccc1-2 was read as TrxR1 inh 20µM*, PKM2 act inconclusive, Anesthetic bind -1%, mIDH1 inhibitor -1%, TrxR1 substrate 4%[57.1 µM] and GALK inh -7%.
For COc1ccccc1-n1cnnc1SCC(=O)N1CCN(S(=O)(=O)c2ccccc2)CC1 the results were TrxR1 inh 19%, PKM2 act 16µM*, Anesthetic bind -19%, mIDH1 inhibitor 1%, TrxR1 substrate 4% and GALK inh 0%.
`CCC(=O)OCCNc1cc(Sc2nc3ccccc3[nH]2)c2nonc2c1[N+](=O)[O-]` gave TrxR1 inh 0.28µM*, PKM2 act inconclusive, Anesthetic bind inconclusive, mIDH1 inhibitor -2%, TrxR1 substrate -15% and GALK inh -2%.
Screening COc1cccc(C(=O)NCC(c2ccc(N(C)C)cc2)N2CCCC2)c1OC (configuration not stated) returned TrxR1 inh 6%[57.1 µM], Anesthetic bind -7%, mIDH1 inhibitor 14% and TrxR1 substrate 2%[57.1 µM].

Screens as filed in PubChem BioAssay.
